Gli-Sufu antag: Gli-Sufu pathway antagonism; 340,000 compounds, 0.74% hits; AID 588413; inhibition, % at 5 µM; Sufu-KO-LIGHT fibroblasts, Gli luciferase reporter luminescence;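 active means inhibition above about 55%, limit read from the data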;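 further: 0% = DMSO-treated cells and 100% = wells with medium but no cells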
SMARCA2 act: increases SMARCA2 function in MMTV reporter cells; MG213 cells, MMTV-luciferase reporter, dexamethasone, overnight; activation, % at 9.1 µM; 370,000 compounds, 1% hits; in the data active means activation above about 7.8%;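 further: 0% = vehicle wells and 100% = reference activator wells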
Jurkat NFkB inh: lowers PMA/ionomycin-induced NF-kB signal in Jurkat cells; PMA/ionomycin-induced NF-kB luciferase reporter, luminescence; inhibition, % at 4 µM; 330,000 compounds, 0.53% hits; AID 435003; in the data active means inhibition above about 50%
esBAF inh: SWI/SNF esBAF complex inhibition; AID 602393; 350,000 compounds, 2% hits; mouse ES cells, Bmi1-luciferase knock-in reporter, 24 h; 100% = twice the neutral-well signal; reporter increase, % at 12.5 µM; in the data active means activation above about 40%; inconclusive means no clear call, values can overlap the other calls;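 further: 0% = median of the plate's neutral control wells and 100% = double that signal; a rise in the Bmi1 reporter signal indicates esBAF inhibition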
697 NFkB inh: lowers PMA/ionomycin-induced NF-kB signal in 697 B cells; inhibition, % at 4 µM; 330,000 compounds, 0.33% hits; 697 B-cell NF-kB luciferase reporter, 16 h; in the data active means inhibition above about 35%
Active calls of the source: *; u = inconclusive; x = no result given. Compounds with a hit are over-represented: about 3.3% of the library has one in this group of screens.

SMILES	Gli-Sufu antag	SMARCA2 act	Jurkat NFkB inh	esBAF inh	697 NFkB inh
COc1ccc(C(=O)Nc2cccc(-c3ccc(N4CCOCC4)nn3)c2)cc1OC	-66	5	-54	19	-23
C[C@H]1CN([C@@H](C)CO)C(=O)c2cc(NS(=O)(=O)c3cccs3)ccc2O[C@@H]1CN(C)Cc1ccncc1	x	x	x	-4	x
COc1ccc(C(C#N)=Cc2cc(OC)c(OC)c(OC)c2)cc1	x	0	x	x	x
Cc1ccc(N=Nc2c(O)n(CN3CCOCC3)c3ccccc23)cc1	-71	x	-129	54*	-137
CN1C(=O)c2cc(NC(=O)C3CC3)ccc2OC[C@H]2O[C@@H](CC(=O)NC3CCC3)CC[C@H]21	x	x	x	0	x
C[C@H]1CN([C@@H](C)CO)C(=O)CCCn2cc(nn2)CO[C@H]1CN(C)Cc1ccccc1C(=O)O	x	x	x	2	x
CN(C)CCCNC(=O)c1cc2sc3ccccc3c2s1	0	6	-27	x	-22
COc1ccccc1OCC(=O)NCc1ccco1	-9	0	0	2	-10
Clc1ccc(/C=N/Nc2ccccn2)cc1	-53	2	-60	43*	-49
C/C(=N\NC(=O)C1COc2ccccc2O1)c1ccc(C)o1 (stereo not given)	5	-1	-5	x	6
CCc1cccc(NC(=O)CSc2nc(C)cs2)c1	x	-2	x	82*	x
COCCn1c(-c2ccc(C)cc2)nc2c(c(=O)c3ccccc3n2C)c1=O	3	1	x	4	x
Cc1ccccc1S(=O)(=O)N1[C@H](C#N)[C@@H](c2ccccc2)[C@@H]1CO	x	x	x	-2	x
O=C(N/N=C/c1ccc(OCc2ccccc2)cc1)c1cccs1	-36	2	-47	48*	-29
O=C1CC(/C=C/c2ccncc2)=Nc2ccccc2N1	-1	3	-1	88*	-2
C[C@@H]1CN([C@@H](C)CO)C(=O)Cc2cc(NC(=O)Nc3ccc(F)cc3)ccc2O[C@H]1CN(C)S(=O)(=O)c1ccc(F)cc1	x	x	x	3	x
CCCNC(=O)Nc1ccc2c(c1)C(=O)N(C)C[C@H](OC)[C@@H](C)CN(CCC(F)(F)F)[C@@H](C)CO2	x	x	x	9	x
C[C@@H]1CN([C@H](C)CO)C(=O)c2cc(NS(=O)(=O)c3ccc(F)cc3)ccc2O[C@@H](C)CCCCO[C@@H]1CN(C)S(=O)(=O)c1cn(C)cn1	x	x	x	-1	x
COc1ccc(NC(=O)N(C)C[C@@H]2Oc3ccc(NS(C)(=O)=O)cc3CC(=O)N([C@H](C)CO)C[C@@H]2C)cc1	x	x	x	7	x
O=C1CC(c2ccccc2)=Nc2ccccc2N1	-5	2	-22	12	6
Cc1c(C(=O)NC2CCOC2)oc2c(F)cccc12 (stereo not given)	-54	7	-78	70*	-120
Cc1cccc(C(=O)Nc2cccc(C(=O)N/N=C/c3ccc4c(c3)OCO4)c2)c1	-39	2	0	60*	-30
CC(C)[C@@H](C)NC(=O)N(C)C[C@@H]1OCc2ccccc2-c2c(n(C)c3ccccc23)C(=O)N([C@@H](C)CO)C[C@@H]1C	x	x	x	4	x
COc1ccc(C(=O)OCc2cc(=O)n3c(C)csc3n2)cc1F	-26	2	-19	73*	21
CO[C@H]1CN(C)C(=O)c2ccc(NS(C)(=O)=O)cc2OC[C@H](C)N(Cc2cccnc2)C[C@H]1C	x	x	x	3	x
SMILES	Gli-Sufu antag	SMARCA2 act	Jurkat NFkB inh	esBAF inh	697 NFkB inh
C[C@H]1CCCCO[C@H](CN(C)Cc2ccccc2)[C@@H](C)CN([C@@H](C)CO)C(=O)c2cc(NC(=O)Nc3ccccc3)ccc2O1	x	x	x	-1	x
COCC(=O)N(C)C[C@@H]1Oc2cc(C#C[C@@H](C)O)ccc2S(=O)(=O)N([C@@H](C)CO)C[C@H]1C	x	x	x	-5	x
C[C@H](CO)N1C[C@H](C)[C@@H](CN(C)C(=O)Nc2ccc(F)cc2)Oc2c(NS(=O)(=O)c3cn(C)cn3)cccc2C1=O	x	x	x	-3	x
Cc1ccc(-c2cnc3c(c2)C(=O)N([C@@H](C)CO)C[C@@H](C)[C@@H](CN(C)S(C)(=O)=O)O3)cc1	x	x	x	-8	x
COc1ccc(NC(=O)CSCc2ccccc2C)cc1	0	4	-23	67*	-8
C#CCCc1cscc1/C=[N+](\[O-])c1ccc(C(=O)OCC)cc1	-57	1	-10	62*	-44
CCc1ccc(C(=O)Nc2cc(C)ccc2F)s1	-35	1	-46	66*	-6
Cc1ccc(Sc2cnc3ccccc3n2)cc1	-18	4	-74	66*	-92
COc1cc([N+](=O)[O-])cc(/C=N/NC(=O)c2ccc(C)nc2)c1O	-3	2	-20	x	-19
O=[N+]([O-])c1ccc(O)c(/C=N/Nc2ccccn2)c1	72*	0	x	x	x
Cc1ccc(/C=N/Nc2ccccn2)s1	-43	5	-40	57*	-14
CN1CCN(c2nc(-c3ccccc3O)nc3ccccc23)CC1	21	3	-20	x	15
COC(=O)N/N=C/c1cc(N=Nc2ccccc2Cl)ccc1O	-44	2	4	x	-4
CCCCOc1ccc(C(=O)N=c2sccn2C)cc1OC	-67	3	-62	57*	-62
Cc1nn2c(-c3ccccc3)nnc2c2ccccc12	-9	2	-17	52*	-40
CCc1ccc2c(CN3CCN(S(=O)(=O)c4cccs4)CC3)cc(=O)oc2c1	-7	-3	-3	-1	16
Cc1cc(C)n(-c2ccc(C(=O)Nc3ccc4c(c3)OCO4)cc2)n1	25	3	-57	68*	-44
Cc1ccc(NC(=O)C2CCN(S(=O)(=O)c3ccc4c(c3)NC(=O)C(C)S4)CC2)cc1Cl (stereo not given)	60*	-9	21	-22	-8
O=C(Nc1ccc(Cl)cc1)c1cccs1	-56	0	-62	52*	-45
O=C(Nc1ccc2nc3n(c(=O)c2c1)CCCC3)c1ccccc1F	-24	2	-39	45*	5
c1coc(CSc2ncnc3c2oc2ccccc23)c1	-5	4	-48	56*	-82
Clc1ccc(CN=C2Nc3ccccc3CS2)cc1	-113	3	-102	56*	-122
O=C(CSc1ncn(-c2ccccc2)n1)c1cccs1	-54	3	-81	64*	-90
O=C(Nc1ccc(Cl)c(Cl)c1)c1ccc(Cl)c(Cl)c1	-51	1	-70	u	-91
CC(C)c1nc(-c2ccc([N+](=O)[O-])cc2)cs1	-18	2	-20	55*	-28
SMILES	Gli-Sufu antag	SMARCA2 act	Jurkat NFkB inh	esBAF inh	697 NFkB inh
COC(=O)c1ccc(-c2nc(O)c(C)s2)cc1	-8	1	7	x	-1
O=C(Nc1nccs1)c1ccc(-c2cccc([N+](=O)[O-])c2)o1	-52	3	-29	67*	-55
CC1=NN(c2ccccc2)C(=O)C1N=Nc1ccccc1 (stereo not given)	6	3	-101	x	-109
C[C@H]1CN([C@@H](C)CO)C(=O)c2cc(NC(=O)Nc3ccc(C(F)(F)F)cc3)ccc2O[C@@H]1CN(C)Cc1ccccc1	x	x	x	4	x
C/C(=N\OCc1ccc(C#N)cc1)c1ccc(S(=O)(=O)N(C)C)cc1	-34	1	-39	51*	-65
CC(C)c1ccc(OCC(=O)N2CCCCCC2)c(Br)c1	-35	3	-11	51*	-29
C[C@@H]1CN([C@@H](C)CO)C(=O)Cc2cc(NS(=O)(=O)c3cn(C)cn3)ccc2O[C@H]1CN(C)Cc1ccc(C(F)(F)F)cc1	x	x	x	1	x
COc1ccc2oc(=N)c(C(=O)Nc3cccc(C)c3C)cc2c1	-75	0	-78	80*	-120
O=C(O)c1cncc(C#CCC2CCCCC2)c1	-16	4	-23	61*	-58

From PubChem BioAssay
